Only some compounds are listed: those with a hit (about 18% of all), similar ones and a draw of the others.
TDP1 cell CPT – growth inhibition of DT40 Tdp1-/-;hTDP1 cells with camptothecin (screen for TDP1 inhibitors) | chicken DT40 Tdp1-/-;hTDP1 cells + 20 nM CPT, ATP luminescence, 48 h | Potency, µM (highest dose often 46.2 µM), for inactives: at the highest dose activity change, negative = growth inhibition, usual class: inhibitors | 420,000 tested, 12% active; note: potency is the fitted concentration of half-maximal effect; nearly all actives have a fitted effect of over 55% in size
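Chicken DT40 Tdp1-/- cells stably complemented with human TDP1 were seeded at 400 cells/well in medium containing 20 nM camptothecin, exposed to pin-transferred compounds, and grown at 37 °C for at least 48 hr. Viability was read as ATP luminescence.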
Gal4-VP16 FLuc – counter-screen for ROR gamma inhibitors: Gal4-VP16 reporter | Drosophila S2 Gal4-VP16 UAS-luciferase, luminescence, 20 h | Potency, µM (titrated, usually from 53.6 µM), inactives show top-dose activity, negative = inhibition, actives largely listed as inhibitors | 310,000 tested, 3.5% active | AID 2546;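 note: Gal4-VP16 expression switched on by copper sulfate through the metallothionein promoter; potency is the fitted concentration of half-maximal effect; nearly all actives have a fitted effect of over 50% in size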
IL-1B inflam inh – blocks inflammasome-driven IL-1 beta release; THP-1 LPS/ATP IL-1B secretion, AlphaLISA, 16 h; stronger effect = lower value; activity change, % at 57.5 µM; 360,000 tested, 4.7% active; AID 743279; in the data active = activity change below about -50%; inconclusive = mostly about -30% to -49%
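Secreted IL-1B measured by AlphaLISA bead assay after 16 h compound exposure of THP-1 cells; compounds (final up to 57.5 uM) added 1 h before LPS (250 ng/mL) and ATP (1.25 mM) stimulation; lower signal means less secretion.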
RORgamma inh – inhibitors of mouse ROR gamma transcriptional activity; P51450; Drosophila S2 Gal4-RORgamma UAS-luciferase reporter, 20 h; Potency, µM (highest dose often 53.6 µM), for inactives: top-dose activity change, negative = inhibition, actives largely listed as inhibitors; 310,000 tested, 5.4% active; note: potency is the fitted concentration of half-maximal effect; nearly all actives have a fitted effect of over 60% in size
Target sequence (P51450 whole entry, looked up, the tested form may be a part): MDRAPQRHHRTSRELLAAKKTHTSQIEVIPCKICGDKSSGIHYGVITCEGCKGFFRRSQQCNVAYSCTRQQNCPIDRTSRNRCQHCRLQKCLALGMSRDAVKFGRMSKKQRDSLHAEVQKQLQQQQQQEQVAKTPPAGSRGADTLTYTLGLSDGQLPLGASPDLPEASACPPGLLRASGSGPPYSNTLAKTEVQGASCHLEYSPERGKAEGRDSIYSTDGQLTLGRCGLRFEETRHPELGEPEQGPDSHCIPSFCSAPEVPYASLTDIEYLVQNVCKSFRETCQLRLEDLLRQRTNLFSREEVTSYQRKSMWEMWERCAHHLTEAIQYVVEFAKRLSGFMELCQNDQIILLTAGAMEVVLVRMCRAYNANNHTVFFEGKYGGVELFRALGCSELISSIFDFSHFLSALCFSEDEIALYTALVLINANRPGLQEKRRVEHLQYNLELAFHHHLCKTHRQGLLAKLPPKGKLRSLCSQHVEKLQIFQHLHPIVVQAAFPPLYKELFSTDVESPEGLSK
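Schneider cells (Drosophila), stable Gal4 DBD–ROR gamma + UAS-luc; 1 hr cmpd preincubation; Cu2+ induction 700 uM final; 20 hr ambient; luminescence.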
TDP1 cell noCPT – qHTS for Inhibitors of human tyrosyl-DNA phosphodiesterase 1 (TDP1): qHTS in cells in absence of CPT. DT40 Tdp1-/- hTDP1 cells, no CPT, ATP luminescence, 48 h. Potency, µM (top dose mostly 46.2 µM), for the others: top-dose activity change, negative = growth inhibition, actives largely listed as inhibitors. 420,000 tested, 15% active. AID 686978, 2013; note: potency is the fitted concentration of half-maximal effect; nearly all actives have a fitted effect of over 55% in size
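Readout: luminescence from CellTiter-Glo after 30 min in the dark at RT. Cells: DT40 Tdp1-/- with stable hTDP1, 400/well. Exposure: compounds alone, ≥48 hr, 37 °C.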
LDHA inh – blocks human lactate dehydrogenase A | P00338 | purified LDHA, NADH/diaphorase-resazurin fluorescence; stronger effect = lower value | activity change, % (values are at about 110 or 230 µM) | 480,000 tested, 0.15% active | AID 1347041; in the data active = activity change below about -30%; inconclusive = mostly about -25% to -30%;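 note: plate controls were DMSO wells for no effect and wells without enzyme for full effect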
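Enzyme activity of human lactate dehydrogenase 5 (2 nM; 0.06 mM NADH, 0.2 mM pyruvate, 5 min, RT) is measured via a resazurin/diaphorase fluorescence readout of residual NADH.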
The depositor's hits bear a star. Unless noted, calls come from the whole dose curve; as a rule, active = well fitted curve in the direction sought with a large enough effect; inconclusive = small, poorly fitted or top-dose-only effect, or another doubt; inactive = no such curve, though single readings can be large; an effect the other way counts as inactive or inconclusive. Unless noted, % is set by controls: 0 for no effect and ±100 for the full control effect.

Screening COc1cc(OC)cc(C(=O)Nc2cccc(-c3nncn3C)c2)c1 returned LDHA inh 2.5.
O=[N+]([O-])c1cc(-c2ccc(/C=N/c3nc4ccccn4c3-c3ccco3)o2)ccc1Cl was read as TDP1 cell CPT inconclusive, Gal4-VP16 FLuc 13.3%, IL-1B inflam inh inconclusive, RORgamma inh -39.5%, TDP1 cell noCPT 23.1µM* and LDHA inh 8.2.
Screening CCOc1ccc2oc(C(=O)Nc3ccc(C)cn3)c(C)c2c1 returned TDP1 cell CPT inconclusive, IL-1B inflam inh 28.6, TDP1 cell noCPT 18.4µM* and LDHA inh -0.7.
Screening CNC(=S)N/N=C/c1c(F)cccc1F returned LDHA inh -9.2.
Cc1cc(NC(=O)CSc2nnc3c(C)cc4c(C)ccc(C)c4n23)no1 was read as TDP1 cell CPT 1.16µM*, Gal4-VP16 FLuc -1.9%, IL-1B inflam inh 35.3, RORgamma inh 20.9%, TDP1 cell noCPT 1.46µM* and LDHA inh -2.7.
`CCC1=Nc2cc(C(=O)NCC3CCCO3)ccc2Sc2ccc(Cl)cc21` (configuration not stated) gave TDP1 cell CPT 3.66µM*, Gal4-VP16 FLuc 26.0%, IL-1B inflam inh 114.0, RORgamma inh 20.8%, TDP1 cell noCPT 4.11µM* and LDHA inh -1.5.
Screening N#Cc1ccc(NC(=O)c2cc(-c3cccs3)on2)cc1 returned TDP1 cell CPT -29.5%, Gal4-VP16 FLuc -1.7%, IL-1B inflam inh 15.4, RORgamma inh 1.7%, TDP1 cell noCPT inconclusive and LDHA inh -11.5.
`COCCN=c1scc(-c2cc(OC)ccc2OC)n1/N=C/c1c[nH]c2ccccc12` gave TDP1 cell CPT inconclusive, Gal4-VP16 FLuc -7.8%, IL-1B inflam inh -50.2*, RORgamma inh inconclusive, TDP1 cell noCPT inconclusive and LDHA inh -2.4.
Screening C[N+]1(CC(=O)OCCCC2CCCCC2)CCOCC1 returned LDHA inh 2.5.
`O/N=C(\c1ccc(O)cc1O)c1ccccc1F` gave LDHA inh -31.3*.
Screening CCOc1cc(C(=O)Nc2ccc(S(=O)(=O)Nc3cc(OC)nc(OC)n3)cc2)cc(OCC)c1OCC returned TDP1 cell CPT -13.6%, TDP1 cell noCPT -24.7% and LDHA inh -4.7.
`Cc1ccc(S(=O)(=O)N2C[C@@]3(O)Cn4c(=O)ccc(=O)n4C[C@@]3(OC(=O)NCc3ccccc3F)C2)cc1` gave TDP1 cell CPT -0.2%, IL-1B inflam inh inconclusive, TDP1 cell noCPT -19.5% and LDHA inh 4.8.
Screening CCOc1ccc(NC(=O)CN(C)C(=O)c2ccccc2OCc2cccc(C)c2)cc1OCC returned TDP1 cell CPT inconclusive, IL-1B inflam inh -27.8, TDP1 cell noCPT inconclusive and LDHA inh 0.6.
`Cc1nn(CC2CCCCC2)c(N)c1-c1ccccc1` gave TDP1 cell CPT inconclusive, Gal4-VP16 FLuc 11.2µM*, IL-1B inflam inh 1.5, RORgamma inh inconclusive, TDP1 cell noCPT inconclusive and LDHA inh -0.8.
Screening O=C(CCc1nc2ccccc2s1)NCCc1ccc(C(F)(F)F)cc1 returned LDHA inh 2.4.
For CCOC(=O)c1sc2nc(C)nc(NCc3ccc(Cl)cc3)c2c1C the results were TDP1 cell CPT 11.6µM*, Gal4-VP16 FLuc -8.8%, IL-1B inflam inh -66.8*, RORgamma inh inconclusive, TDP1 cell noCPT 20.6µM* and LDHA inh -1.1.
`C[C@@H]1CCCCO[C@H](CN(C)S(=O)(=O)c2cccs2)[C@@H](C)CN([C@H](C)CO)C(=O)c2cc(NC(=O)C3CCCCC3)ccc2O1` gave TDP1 cell CPT 18.4µM*, IL-1B inflam inh -3.9, TDP1 cell noCPT 25.9µM* and LDHA inh -1.5.
For CCN(c1ccccc1)S(=O)(=O)c1cc(C(=O)Nc2ccc3oc(C)nc3c2)ccc1C the results were LDHA inh 6.6.
For CCOC(=O)c1c(NC(=O)CN2CCCCC2)sc2c1CCC(C=O)=C2Cl the results were TDP1 cell CPT 3.98µM*, Gal4-VP16 FLuc -0.7%, IL-1B inflam inh -20.6, RORgamma inh -32.1%, TDP1 cell noCPT 3.55µM* and LDHA inh 8.5.
`NC(=O)N1N=C2/C(=C/c3ccccc3)CCCC2C1c1ccccc1` (configuration not stated) gave TDP1 cell CPT -20.0%, Gal4-VP16 FLuc -13.5%, IL-1B inflam inh -57.3*, RORgamma inh 1.0%, TDP1 cell noCPT inconclusive and LDHA inh -6.7.
N#Cc1c(-c2cccs2)cc(-c2cccnc2)nc1N was read as TDP1 cell CPT inconclusive, Gal4-VP16 FLuc 4.4%, IL-1B inflam inh 34.8, RORgamma inh -18.5%, TDP1 cell noCPT inconclusive and LDHA inh -0.7.
Cc1cccc(N2CCN(S(=O)(=O)c3c(C(=O)N4CCCCC4)c(C)n(C)c3C)CC2)c1C was read as TDP1 cell CPT inconclusive, Gal4-VP16 FLuc 8.6%, IL-1B inflam inh 0.0, RORgamma inh 18.3%, TDP1 cell noCPT inconclusive and LDHA inh 1.7.
Screening O=C1c2ccccc2NC(c2ccc(Cl)cc2Cl)N1Cc1ccccc1 (configuration not stated) returned TDP1 cell CPT 23.1µM*, Gal4-VP16 FLuc -10.7%, IL-1B inflam inh 3.5, RORgamma inh 16.5%, TDP1 cell noCPT inconclusive and LDHA inh 5.0.
CCOC(=O)N1CCC(NC(=O)c2cnn(-c3ccc(C)cc3)c2C2CCN(C(=O)OC(C)(C)C)CC2)CC1 was read as TDP1 cell CPT 20.6µM*, TDP1 cell noCPT inconclusive and LDHA inh -2.8.
Cc1ccc(C(=O)N2CCc3cc(CNC(=O)COc4ccccc4)ccc32)cc1 was read as TDP1 cell CPT 13µM*, TDP1 cell noCPT 11.6µM* and LDHA inh 2.0.
`CCOc1ccc(Br)cc1C(=O)Nc1ccc(C(=O)NCC(C)C)cc1` gave TDP1 cell CPT 10.3µM*, Gal4-VP16 FLuc inconclusive, IL-1B inflam inh -12.9, RORgamma inh -39.8%, TDP1 cell noCPT inconclusive and LDHA inh -6.5.
Screening CCC(=O)Nc1cc(C)ccc1NC(=O)c1cccs1 returned LDHA inh -31.2*.

Screening results (PubChem)
